This note sets out measurements from PubChem BioAssay (EPA / NIEHS).

Assay [1] concerns the target Estrogen receptor beta (Homo sapiens) (UniProt Q92731). The experiment in a line: OT_ER_ERbERb_1440: Odyssey Thera (OT) 24-hour HEK293T Protein-Complementation Assay for Estrogen Receptor-beta/-beta Homodimer (AID 2283380).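 Note: fluorescence gain from ER beta LBD homodimer complementation read by laser scanning cytometry; scored as signal increase over DMSO baseline for both agonists and antagonists.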 The procedure, abridged: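 Fluorescence increase, nuclear for agonists or whole-cell for antagonists, relative to DMSO vehicle, quantified by laser scanning cytometer after fixation and Draq5 staining. Readout from 24 h treatment of HEK293T cells carrying complementation-paired ER beta LBD (aa 310-547).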

The target in assay [2] is Retinoic acid receptor RXR-alpha (Homo sapiens) (UniProt P19793). In words: OT_NURR1_NURR1RXRa_1440: Odyssey Thera (OT) 24-hour HEK293T Protein Complementation Assay for Nurr1/retinoid X receptor (RXR) (AID 2283386). The method in brief: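 Fluorescence PCA read-out; HEK293T; 24 h post-dose; bait/prey fused to reporter fragments; gain-of-signal fit vs DMSO negative control.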
Retinoic acid receptor RXR-alpha (Homo sapiens), sequence (P19793 whole entry, looked up, the tested form may be a part): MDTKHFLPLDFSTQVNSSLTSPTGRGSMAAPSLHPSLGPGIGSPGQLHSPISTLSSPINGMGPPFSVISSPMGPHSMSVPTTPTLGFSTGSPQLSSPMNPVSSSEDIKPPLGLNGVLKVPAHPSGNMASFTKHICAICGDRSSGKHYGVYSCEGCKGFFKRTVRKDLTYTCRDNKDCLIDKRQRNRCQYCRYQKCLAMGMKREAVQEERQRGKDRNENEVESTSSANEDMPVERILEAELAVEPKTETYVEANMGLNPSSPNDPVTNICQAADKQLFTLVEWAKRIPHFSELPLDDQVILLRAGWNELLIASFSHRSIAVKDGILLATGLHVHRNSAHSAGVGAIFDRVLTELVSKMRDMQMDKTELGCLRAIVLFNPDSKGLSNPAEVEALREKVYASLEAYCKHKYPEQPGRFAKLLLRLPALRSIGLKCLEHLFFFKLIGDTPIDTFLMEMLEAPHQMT

The target is the same in assay [3]. The experiment in a line: OT_NURR1_NURR1RXRa_0480: Odyssey Thera (OT) 8-hour HEK293T Protein Complementation Assay for Nurr1/retinoid X receptor (RXR) (AID 2283385). The method in brief: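 Read-out: fluorescence from protein-fragment complementation between Nurr1 and RXRα in human HEK293T cells, 8 h after dosing. DMSO served as negative control; increased signal counted as activity.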

Assay [4] has as its target Bile acid receptor (Homo sapiens) (UniProt Q96RI1). In words: OT_FXR_FXRSRC1_0480: Odyssey Thera (OT) 8-hour HEK293T Protein-Complementation Assay for Farnesoid X receptor/SRC-1 Co-activator (AID 2283383). The procedure, abridged:
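Fluorescence intensity read-out, 8 h post-dose, HEK293T protein-fragment complementation; FXR bait and SRC-1 prey each linked to reporter fragments. Activity scored as signal increase over DMSO negative control.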

Assay [5] concerns the target Estrogen receptor (Homo sapiens) (UniProt P03372). The experiment in a line: OT_ERa_GFPERaERE_0480: Odyssey Thera (OT) 8-hour HeLa Transcription Induction Assay for Estrogen Receptor (AID 2283381; active = hit-call score of the fitted dose curve at least 0.9, where 1 is the maximum; inactive = score below 0.9). The method in brief:
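GFP-ERE reporter, HeLa, 8 h exposure. Readout: fluorescence microscopy, high-content image analysis. Fit direction positive vs DMSO negative control.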

The target is the same in assay [6]. In words: OT_ERa_GFPERaERE_0120: Odyssey Thera (OT) 2-hour HeLa Transcription Induction Assay for Estrogen Receptor (AID 2283382). The method in brief:
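Fluorescence microscopy read-out: inducible fluorescent protein reporter in HeLa cells, imaged 2 h post-dose. Signal increase over DMSO negative control fitted as single primary endpoint via high content image analysis.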

Usually AC50 stands for the concentration at which the activity in the assay is half-maximal.

Records with an inconclusive call do not appear. More than one record can exist for a structure, and the calls need not agree. Active and inactive are the calls of the source. Rule for the calls, unless noted: active = hit-call score of the fitted dose curve at least 0.9, where 1 is the maximum; inconclusive = response in the unintended direction; inactive = score below 0.9.

Bile acid receptor (Homo sapiens), sequence (Q96RI1 whole entry, looked up, the tested form may be a part): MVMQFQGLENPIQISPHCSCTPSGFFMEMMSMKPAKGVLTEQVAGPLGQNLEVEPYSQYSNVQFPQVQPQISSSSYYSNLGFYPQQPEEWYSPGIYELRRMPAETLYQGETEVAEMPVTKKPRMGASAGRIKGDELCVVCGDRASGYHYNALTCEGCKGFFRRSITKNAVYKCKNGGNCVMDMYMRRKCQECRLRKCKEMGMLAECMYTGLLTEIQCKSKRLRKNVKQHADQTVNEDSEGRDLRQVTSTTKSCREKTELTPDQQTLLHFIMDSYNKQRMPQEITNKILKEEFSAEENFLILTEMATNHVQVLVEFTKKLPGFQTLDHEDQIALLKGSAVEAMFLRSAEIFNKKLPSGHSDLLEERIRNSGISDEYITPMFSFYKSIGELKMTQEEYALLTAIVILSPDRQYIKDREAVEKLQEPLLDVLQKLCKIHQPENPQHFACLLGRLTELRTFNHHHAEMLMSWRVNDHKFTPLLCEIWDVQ
Estrogen receptor beta (Homo sapiens), sequence (Q92731 whole entry, looked up, the tested form may be a part): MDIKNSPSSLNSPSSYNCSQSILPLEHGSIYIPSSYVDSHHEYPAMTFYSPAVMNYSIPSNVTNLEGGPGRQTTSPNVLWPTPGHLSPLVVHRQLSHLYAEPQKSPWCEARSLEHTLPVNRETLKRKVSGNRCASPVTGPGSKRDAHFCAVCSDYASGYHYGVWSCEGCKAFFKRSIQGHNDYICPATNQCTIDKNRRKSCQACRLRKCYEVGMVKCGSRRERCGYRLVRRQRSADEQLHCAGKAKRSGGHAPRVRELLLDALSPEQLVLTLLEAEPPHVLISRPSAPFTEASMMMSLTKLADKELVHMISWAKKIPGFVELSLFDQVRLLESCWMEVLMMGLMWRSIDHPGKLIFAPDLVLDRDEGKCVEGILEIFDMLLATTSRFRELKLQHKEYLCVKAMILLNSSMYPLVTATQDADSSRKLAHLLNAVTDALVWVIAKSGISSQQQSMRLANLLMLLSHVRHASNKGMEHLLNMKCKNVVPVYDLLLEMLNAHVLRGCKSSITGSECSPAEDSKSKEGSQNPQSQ
Estrogen receptor (Homo sapiens), sequence (P03372 whole entry, looked up): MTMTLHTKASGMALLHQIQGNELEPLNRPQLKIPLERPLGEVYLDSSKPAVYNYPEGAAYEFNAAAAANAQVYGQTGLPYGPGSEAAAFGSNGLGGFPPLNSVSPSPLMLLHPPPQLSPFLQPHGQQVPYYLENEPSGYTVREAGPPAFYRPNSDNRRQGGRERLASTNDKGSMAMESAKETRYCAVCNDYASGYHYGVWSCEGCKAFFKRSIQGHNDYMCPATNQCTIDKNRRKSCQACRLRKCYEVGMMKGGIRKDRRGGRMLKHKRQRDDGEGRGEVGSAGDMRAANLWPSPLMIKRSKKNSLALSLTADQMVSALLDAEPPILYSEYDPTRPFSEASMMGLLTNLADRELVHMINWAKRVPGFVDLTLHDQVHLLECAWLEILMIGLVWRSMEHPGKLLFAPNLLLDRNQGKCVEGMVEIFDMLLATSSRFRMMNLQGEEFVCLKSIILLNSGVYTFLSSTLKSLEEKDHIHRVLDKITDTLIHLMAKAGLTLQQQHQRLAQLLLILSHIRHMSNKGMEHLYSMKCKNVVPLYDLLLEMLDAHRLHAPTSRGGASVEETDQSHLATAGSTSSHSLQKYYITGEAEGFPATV

In the case of `Cc1ccc(S(=O)(=O)O)cc1`, the compound was classed as inactive in assay [1] and in assay [2].
In the case of `OCC(CO)(CBr)CBr`, the call in assay [3] was inactive.
As to `Cc1[nH]nc2c1N=C(c1ccccc1Cl)c1cc([N+](=O)[O-])ccc1N2`, the outcome in assay [1] was inactive. The half-maximal activity concentration (AC50) in assay [4] was 1.06 µM (active).
For the compound `O=S(=O)(O)c1ccccc1`, the outcome in assay [1], in assay [4], in assay [3] and in assay [2] was inactive.
With `NS(=O)(=O)O`, the compound was called inactive in assay [1], in assay [3] and in assay [2].
As to `Cc1cc(C(C)(C)C)c(O)c(C(C)(C)C)c1`, the outcome in assay [1] was inactive. In addition, the AC50 in assay [4] is 11.3 µM (active); in assay [3] it was 74.6 µM (active); in assay [2] it was 77.3 µM (active).
Consider `CCc1ccccc1O`, for which the result in assay [1], in assay [5], in assay [6] and in assay [4] was inactive.
Consider `Cc1ccc(C)c(S(=O)(=O)O)c1`, for which, in assay [3], the compound was called inactive.
On to `CCCCC=O`, for which the call in assay [3] and in assay [2] was inactive.
Consider `CCCCC(CC)C(=O)O` (centres undefined), for which the compound was classed as inactive in assay [2].
In the case of `O=C(CCCN1CCC(O)(c2ccc(Cl)cc2)CC1)c1ccc(F)cc1`, the outcome in assay [1], in assay [4], in assay [3] and in assay [2] was inactive. Moreover, the half-maximal activity concentration (AC50) in assay [2] is 80.3 µM (active).
